Results on 21 molecules are retold here after PubChem BioAssay (NCI).

Compounds without any hit were thinned out: in the full panel of roughly 79,000, 15% have a hit. Values without a mark were called inactive. The source made the active and inactive calls. Cut-off read from the data, not from the text of the source: active = growth inhibition above about 70%; inactive = the rest. Where a SMILES comes first, the peptide text is derived from it. [ ]: non-standard residue; d: D form. pGlu = O=C1CC[CH](C(=O)O)N1

A short description of assay [1]: NCI Yeast Anticancer Drug Screen. Data for the rad50 strain (AID 155).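 Note: 0% = growth of vehicle-only cultures of the same strain.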 As to conditions: S. cerevisiae rad50 strain growth inhibition; at 50.0 µM; hits give high values. The method, boiled down: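 Genetically altered yeast (DNA repair pathway); compound treatment; growth inhibition vs vehicle ctrl.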
The nature of assay [2]: NCI Yeast Anticancer Drug Screen. Data for the mec2-1 strain (AID 157). As to conditions: S. cerevisiae mec2-1 strain, at 50.0 µM, hits give high values. The essentials:
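Cells of the genetically defined mec2-1 yeast strain are incubated with test compound. Inhibition of growth is calculated against vehicle-treated controls.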

A short description of assay [3]: NCI Yeast Anticancer Drug Screen. Data for the sgs1 mgt1 strain (AID 161).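 Note: 0% = growth of cultures given vehicle only.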 The note with it: S. cerevisiae sgs1 mgt1 strain, at 50.0 µM, hits give high values. The essentials:
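Genetically altered yeast, compound exposure, growth inhibition relative to vehicle.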

Assay [4] in a line: NCI Yeast Anticancer Drug Screen. Data for the cln2 rad14 strain (AID 165).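 Note: 0% = growth equal to vehicle treated cultures.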 The note with it: S. cerevisiae cln2 rad14 strain, at 50.0 µM, hits give high values. The essentials:
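The screen exposed genetically defined yeast (cln2 rad14) to test compounds and scored growth inhibition relative to vehicle-treated controls.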

A short description of assay [5]: NCI Yeast Anticancer Drug Screen. Data for the bub3 strain (AID 167). As to conditions: S. cerevisiae bub3 mutant strain, at 50.0 µM, hits give high values. The essentials: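 Yeast carrying a defined mutation is treated with each compound, and growth is compared with that of vehicle-exposed cells to give inhibition.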
The nature of assay [6]: NCI Yeast Anticancer Drug Screen. Data for the mlh1 rad18 strain (AID 175). As to conditions: S. cerevisiae mlh1 rad18 strain growth inhibition; at 50.0 µM; hits give high values. The method, boiled down:
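Compound-treated yeast growth, normalised to vehicle controls. Strain bears defined DNA repair mutations.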

As to `COC(=O)C1OC1C(=O)OC` (stereo unspecified), the growth inhibition in assay [1] was -17.4%; in assay [2], -26.5%; in assay [3], 1.15%; in assay [4] it was -28.9%; in assay [5], 12.3%; in assay [6], 1.6%.

As to `CC(C)/C(Cl)=N/OC(=O)Nc1ccc(Br)cc1`, the growth inhibition in assay [1] is 34.6%; in assay [2] it was 47.5%; in assay [3] it was 90.5% (active); in assay [4], 24.1%; in assay [5], 69.3%; in assay [6] it was 81.8% (active).

Turning to `CCCCCCCCCCCCOc1ccc(F)cc1C`, the growth inhibition was 6% in assay [1]; -1.15% in assay [2]; 0.45% in assay [3]; 4.6% in assay [4]; 10.7% in assay [5]; 13.4% in assay [6].

As to `ClCCc1ccccc1CC1=NCCc2ccccc21`, the growth inhibition is 18.6% in assay [1]; -26.4% in assay [2]; -23.7% in assay [3]; 6.3% in assay [4]; -12.8% in assay [5]; 54.8% in assay [6].

As to `CC(C)C(N)C(=O)Nc1nncs1` (stereo unspecified), the growth inhibition in assay [1] was 11.6%; in assay [2], -2.15%; in assay [3] it was -8%; in assay [4], -10.1%; in assay [5], -33.6%; in assay [6] it was -28.6%.

Consider `CCOC(=O)N(C)Cc1ccc(Cl)cc1`, for which the growth inhibition in assay [1] is 5.75%; in assay [2], -1.1%; in assay [3], 1.25%; in assay [4], -26.2%; in assay [5] it was -11.8%; in assay [6] it was 21.4%.

Regarding `CC1=CC(=O)C2C(C)(C)CCCC2(C)C1(O)CCc1ccoc1` (stereo unspecified), the growth inhibition is 96.2% (active) in assay [1]; 88% (active) in assay [2]; 93.4% (active) in assay [3]; 92.2% (active) in assay [4]; 89.7% (active) in assay [5]; 96.8% (active) in assay [6].

For the molecule `O=C(Nc1ccccn1)c1ccc([N+](=O)[O-])cc1`, the growth inhibition was 33% in assay [1]; 7.95% in assay [2]; 15.4% in assay [3]; 5.45% in assay [4]; -1.8% in assay [5]; -2.4% in assay [6].

Consider `Nc1nc(NC(=O)C2=NS(=O)(=O)c3cc(S(N)(=O)=O)c(Cl)cc3N2)n[nH]1`, for which the growth inhibition was -8.9% in assay [1]; -26.2% in assay [2]; -3.85% in assay [3]; 9.7% in assay [4]; 0.7% in assay [5]; -2.3% in assay [6].

`CC1=Nc2ccccc2N2C1=CC1=C(C(=O)c3cc4ccccc4cc3C1=O)C2C` (stereo unspecified): the growth inhibition was 16.4% in assay [1]; 6.65% in assay [2]; 5.75% in assay [3]; 24.2% in assay [4]; -5.2% in assay [5]; 24.4% in assay [6].

As to `COc1ccc(C(=O)/C=c2/c(CC(=O)c3ccc(OC)cc3)nc3nnc(N)n23)cc1`, the growth inhibition in assay [1] is 15.5%; in assay [2] it was -4.05%; in assay [3], -6.25%; in assay [4], 21.9%; in assay [5], 1.45%; in assay [6], 8.6%.

In the case of `CC(=O)NCCSC(=O)CCCCCCCCC(=O)SCCNC(C)=O`, the growth inhibition was 11.8% in assay [1]; -0.25% in assay [2]; 27.2% in assay [3]; 22.1% in assay [4]; 6.55% in assay [5]; 6.5% in assay [6].

Regarding `CCN(CC)CCC1(C(N)=O)Cc2ccccc2N(CC)c2ccccc21` (stereo unspecified), the growth inhibition was 13.6% in assay [1]; 10.6% in assay [2]; 8.7% in assay [3]; -2.6% in assay [4]; 6.4% in assay [5]; 1.85% in assay [6].

With `CC1CC2OC(=O)C(C)C2CC2(C)C(OC3OC(CO)C(O)C(O)C3O)OCCC12` (stereo unspecified), the growth inhibition is 11.7% in assay [1]; 2.25% in assay [2]; -17.9% in assay [3]; 4.4% in assay [4]; -6.8% in assay [5]; -49.7% in assay [6].

For the molecule `O=c1ccn2n1Cc1ccccc1C2`, the growth inhibition in assay [1] was -25.9%; in assay [2] it was -20.8%; in assay [3], -17.9%; in assay [4] it was 13.3%; in assay [5], -6.05%; in assay [6], -20.6%.

With `NCCCn1[nH]c(=O)c2ncccc2c1=O`, the growth inhibition in assay [1] is -60.1%; in assay [2], -28.8%; in assay [3], -11.7%; in assay [4] it was -91.5%; in assay [5], -21.6%; in assay [6] it was -18.7%.

For `COc1cc2nc3n(c(=O)c2cc1OC)CCCCC3`, the growth inhibition in assay [1] was 10.4%; in assay [2], 14.6%; in assay [3] it was 3.75%; in assay [4], -13.2%; in assay [5] it was 28%; in assay [6], -19.8%.

Consider `Cc1nc2ccc(C(F)(F)F)cc2nc1Nc1ccc(Cl)c(Cl)c1`, for which the growth inhibition is 20.2% in assay [1]; 27.4% in assay [2]; 47.6% in assay [3]; 15.2% in assay [4]; 6.95% in assay [5]; 34% in assay [6].

On to `NC(CO)C(=O)NCCS(=O)(=O)O` (stereo unspecified), for which the growth inhibition was -10.7% in assay [1]; 9.6% in assay [2]; -3.7% in assay [3]; 22.1% in assay [4]; -7.05% in assay [5]; -6.95% in assay [6].

For the molecule `CC1(C)CCCc2c(-c3ccccc3)cc3c4[nH]c5ccccc5c4cc[n+]3c21`, the growth inhibition was 23.6% in assay [1]; -5.4% in assay [2]; 11.1% in assay [3]; 3.65% in assay [4]; -2.5% in assay [5]; 7% in assay [6].

As to `CC(NC(=O)C(Cc1cnc[nH]1)NC(=O)C1CCC(=O)N1)C(N)=O` (stereo not drawn) ([pGlu]-His-Ala-NH2; configuration not given here), the growth inhibition in assay [1] was -15.4%; in assay [2], -75%; in assay [3], -17.3%; in assay [4] it was -21.8%; in assay [5], -12.7%; in assay [6] it was -25.9%.
